Results filed as inconclusive are left out. Active and inactive are the calls of the source. Calls follow the shape of the dose curve; as a rule, active = well fitted curve in the direction sought with a large enough effect; inconclusive = small, poorly fitted or top-dose-only effect, or another doubt; inactive = no such curve, though single readings can be large; an effect the other way counts as inactive or inconclusive.
What was measured:
[1] = qHTS to identify inhibitors of the type 1 interferon - major histocompatibility complex class I in skeletal muscle: primary screen against the NCATS Pharmaceutical Collection (AID 1347407);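 also: luminescence of HiBiT knocked into endogenous HLA-B as interferon-induced MHC class I level; % is scaled to controls: 0 for no effect and ±100 for the full control effect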
Summary of the method: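 A qHTS format is used: 8-point, 1:5 compound series with 46 uM top final concentration, applied alongside 4 ng/ml IFN-beta to HLA-B*08:01-HiBiT knock-in myoblasts. Luminescence is measured after 24 h treatment.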

[2] = target: Protein phosphatase 1D (Homo sapiens) (UniProt O15297); test: RapidFire Mass Spectrometry qHTS Assay for Modulators of WT P53-Induced Phosphatase 1 (WIP1) (AID 1347424);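 also: amount of dephosphorylated VEPPL-S-QETFS peptide product formed by WIP1; series mostly up to about 63 µM; plate controls were DMSO wells for no effect and GSK830371 inhibitor control at 10 µM for full effect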
Summary of the method: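 RapidFire mass spectrometry measured dephosphorylated peptide after 5 min room-temperature reaction of 2 uM VEPPL-pS-QETFS with 10 nM WIP1 (50 mM Tris-HCl pH 7.5, 30 mM MgCl2, 0.1 mM EGTA, BSA), following 1 hr compound preincubation; 1 uM isotope-labelled product standard.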

[3] = target: Protein phosphatase 1D (Homo sapiens) (UniProt O15297); test: Rhodamine-PBP qHTS Assay for Modulators of WT P53-Induced Phosphatase 1 (WIP1) (AID 1347425); also: % of control where 0% means no effect
Summary of the method: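 Read-out: Rhodamine-PBP fluorescence (ex 525/em 598 nm) for released Pi, read each minute for 11 min after adding 10 uM VEPPL-pS-QETFS; signal taken as f1 minus pre-substrate f0. Enzyme 5 nM WIP1 with 1 hr room-temperature compound preincubation.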

[4] = Primary qHTS for inhibitors of La Crosse Virus (LACV) - induced cell death in SH-SY5Y cells (AID 1508616);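 also: top concentration of the series differs between compounds; 0% = infected DMSO wells and 100% = uninfected DMSO wells; higher means more rescue of cells from virus-induced death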
Summary of the method: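 Cytopathicity rescue screen: compounds pinned onto SH-SY5Y cells, which are then infected with LACV (MOI 0.01) and held 6 days at 37C. Percent activity is scaled between infected DMSO control and uninfected DMSO control.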

[5] = target: Calcium and integrin-binding protein 1 (Homo sapiens) (UniProt Q99828); test: Primary qHTS for Identification of Calcium Integrin Binding Protein 1 (CIB1) Competitor (AID 1508620);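 also: GST tagged CIB1 binding a fluorescein labelled alphaIIb integrin peptide tracer; top concentration of the series differs between compounds; % is scaled to controls: 0 for no effect and ±100 for the full control effect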
Summary of the method: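 CIB1-GST (1 uM final) and compound incubated 15 min at room temperature before adding FITC-alphaIIb peptide tracer (100 nM final). Competition for binding read by fluorescence polarization (ex 480, em 540) after another 15 min at room temperature.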

Chain of Protein phosphatase 1D (Homo sapiens) (O15297 whole entry, looked up): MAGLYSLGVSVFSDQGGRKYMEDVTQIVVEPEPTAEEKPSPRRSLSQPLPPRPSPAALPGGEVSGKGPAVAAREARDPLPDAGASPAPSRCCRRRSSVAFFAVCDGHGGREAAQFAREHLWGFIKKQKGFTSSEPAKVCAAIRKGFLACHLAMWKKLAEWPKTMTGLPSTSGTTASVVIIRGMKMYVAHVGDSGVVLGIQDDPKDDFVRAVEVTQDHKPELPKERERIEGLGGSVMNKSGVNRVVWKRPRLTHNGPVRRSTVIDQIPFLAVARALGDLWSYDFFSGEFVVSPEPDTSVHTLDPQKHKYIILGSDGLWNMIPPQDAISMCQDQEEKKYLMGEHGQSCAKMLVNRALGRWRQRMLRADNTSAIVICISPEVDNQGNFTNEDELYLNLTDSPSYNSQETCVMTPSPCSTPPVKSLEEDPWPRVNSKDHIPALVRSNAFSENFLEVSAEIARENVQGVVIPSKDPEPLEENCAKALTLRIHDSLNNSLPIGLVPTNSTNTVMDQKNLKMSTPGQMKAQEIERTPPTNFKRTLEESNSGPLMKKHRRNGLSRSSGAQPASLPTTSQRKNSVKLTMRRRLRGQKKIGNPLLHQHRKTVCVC
Chain of Calcium and integrin-binding protein 1 (Homo sapiens) (Q99828 whole entry, looked up): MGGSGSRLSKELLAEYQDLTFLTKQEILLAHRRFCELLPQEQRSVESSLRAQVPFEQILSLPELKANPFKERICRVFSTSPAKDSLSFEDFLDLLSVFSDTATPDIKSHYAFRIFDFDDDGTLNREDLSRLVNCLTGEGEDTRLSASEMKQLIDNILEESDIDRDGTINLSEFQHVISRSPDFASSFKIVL

Cc1cc2c(OCC(CNC(C)(C)C)OC(=O)c3ccccc3)cccc2[nH]1 (stereo not given)
inactive: Potency [1] | Potency [2] | outcome [3] | outcome [4] | Potency [5]

CCN(CC)CCOC(=O)C1(c2ccccc2)CCCC1
inactive: Potency [1] | Potency [2] | outcome [3] | outcome [4] | Potency [5]

CCc1ccc(C(=O)C(C)CN2CCCCC2)cc1 (stereo not given)
inactive: Potency [1] | Potency [2] | outcome [3] | outcome [4] | Potency [5]

CNCCc1ccccn1
inactive: Potency [1] | Potency [2] | outcome [3] | outcome [4] | Potency [5]

Cc1cc(NS(=O)(=O)c2ccc(N)cc2)nc(C)n1
inactive: Potency [1] | Potency [2] | outcome [3] | outcome [4] | Potency [5]

Cc1cc(CC(=O)O)c(C)n1-c1ccc(Cl)cc1
inactive: Potency [1] | Potency [2] | outcome [3] | outcome [4] | Potency [5]

CC(=O)NC(=O)c1ccccc1O
inactive: Potency [1] | Potency [2] | outcome [3] | outcome [4] | Potency [5]

NC(=O)C1(N2CCCCC2)CCN(CCCC(=O)c2ccc(F)cc2)CC1
inactive: Potency [1] | Potency [2] | outcome [3] | outcome [4] | Potency [5]

C[C@]12CCC(=O)C=C1C=C[C@@H]1[C@@H]2CC[C@@]2(C)[C@H]1CC[C@@]21CCC(=O)O1
inactive: Potency [1] | Potency [2] | outcome [3] | outcome [4] | Potency [5]

C/C=C/c1ccc(O)c(OC)c1
inactive: Potency [1] | Potency [2] | outcome [3] | outcome [4] | Potency [5]

Cc1c[nH]c2ccccc12
inactive: Potency [1] | Potency [2] | outcome [3] | outcome [4] | Potency [5]

CCCCCCCCCCCCOCCOCCOCCOCCOCCOCCOCCOCCOCCO
inactive: Potency [1] | Potency [2] | outcome [3] | outcome [4] | Potency [5]

CC(=O)Nc1ccc(S(=O)(=O)Nc2ccc([N+](=O)[O-])cc2)cc1
inactive: Potency [1] | Potency [2] | outcome [3] | outcome [4] | Potency [5]

CN(CCCN1c2ccccc2CCc2ccccc21)CC(=O)c1ccc(Cl)cc1
inactive: Potency [1] | Potency [2] | outcome [3] | outcome [4] | Potency [5]

COc1cc(C(=S)N2CCOCC2)ccc1O
inactive: Potency [1] | Potency [2] | outcome [3] | outcome [4] | Potency [5]

COc1cc(NS(=O)(=O)c2ccc(N)cc2)ncn1
inactive: Potency [1] | Potency [2] | outcome [3] | outcome [4] | Potency [5]

CCC(C(=O)OCCOCCN(CC)CC)c1ccccc1 (stereo not given)
inactive: Potency [1] | Potency [2] | outcome [3] | outcome [4] | Potency [5]

OC(C#CCN1CCCC1)(c1ccccc1)c1ccccc1
inactive: Potency [1] | Potency [2] | outcome [3] | outcome [4] | Potency [5]

CC(C)(C)NCC(O)COc1cccc2c1C[C@H](O)[C@H](O)C2 (stereo not given in full)
inactive: Potency [1] | Potency [2] | outcome [3] | outcome [4] | Potency [5]

N=C(N)N1CCc2ccccc2C1
inactive: activity change, negative = inhibition [1] -4.74% [at 3.83 µM] | activity change, negative = inhibition [2] -1.79% [at 6.17 µM] | activity change, negative = inhibition [3] -1.93% [at 4.81 µM] | activity change [4] -3.22% [at 0.431 µM] | activity change, negative = inhibition [5] -1.23% [at 12.4 µM]

O=C1OC(CN2CCOCC2)CN1/N=C/c1ccc([N+](=O)[O-])o1 (stereo not given)
inactive: Potency [1] | Potency [2] | outcome [3] | outcome [4] | Potency [5]

CCOC(=O)[C@@](C)(N)Cc1ccc(O)c(O)c1
inactive: Potency [1] | Potency [2] | outcome [3] | outcome [4] | Potency [5]

CCCCC(CC)COC(=O)c1ccc(N(C)C)cc1 (stereo not given)
inactive: Potency [1] | Potency [2] | outcome [3] | outcome [4] | Potency [5]

CCOC(=O)Nc1ccc2c(c1)N(C(=O)CCN1CCOCC1)c1ccccc1S2
inactive: Potency [1] | Potency [2] | outcome [3] | outcome [4] | Potency [5]

Nc1nc(-c2ccccc2)c(Br)c(=O)[nH]1
inactive: Potency [1] | Potency [2] | outcome [3] | outcome [4] | Potency [5]

Nc1nc(N)c(-c2ccccc2)s1
inactive: Potency [1] | Potency [2] | outcome [3] | outcome [4] | Potency [5]

Nc1ccc(S(=O)(=O)Nc2cnc3ccccc3n2)cc1
inactive: Potency [1] | Potency [2] | outcome [3] | outcome [4] | Potency [5]

CCO[C@@H]1O[C@H](C(COCc2ccccc2)OCc2ccccc2)[C@H](OCc2ccccc2)[C@H]1O (stereo not given in full)
inactive: Potency [1] | Potency [2] | outcome [3] | outcome [4] | Potency [5]

CCC1Nc2cc(Cl)c(S(N)(=O)=O)cc2S(=O)(=O)N1 (stereo not given)
inactive: Potency [1] | Potency [2] | outcome [3] | outcome [4] | Potency [5]

CCOC(=O)C(C#N)=C(c1ccccc1)c1ccccc1
inactive: Potency [1] | Potency [2] | outcome [3] | outcome [4] | Potency [5]

CC(C)(Cc1c[nH]c2ccccc12)NCC(O)COc1ccccc1C#N (stereo not given)
inactive: Potency [1] | Potency [2] | outcome [3] | outcome [4] | Potency [5]

O=C(O)Cc1csc(-c2ccc(Cl)cc2)n1
inactive: Potency [1] | Potency [2] | outcome [3] | outcome [4] | Potency [5]

OCCOCCN1CCN(C2=Nc3ccccc3Sc3ccccc32)CC1
inactive: Potency [1] | Potency [2] | outcome [3] | outcome [4] | Potency [5]

O=S(=O)(O)c1ccc(O)cc1
inactive: Potency [1] | Potency [2] | outcome [3] | outcome [4] | Potency [5]

CCc1cc(Cl)c(OC)c(C(=O)NC[C@@H]2CCCN2CC)c1O
inactive: Potency [1] | Potency [2] | outcome [3] | outcome [4] | Potency [5]

Reference: PubChem BioAssay (NCATS)
